# Compound activity (PubChem BioAssay)
# KCNQ2 inh: rat KCNQ2 potassium channel inhibitors, primary screen, cell-based, CHO-K1, FluxOR thallium flux, B-score | Potassium voltage-gated channel subfamily KQT member 2 (Rattus norvegicus), O88943 | 20 min; active compounds read low | B-score at 10 µM | hit rate 1.1% among 310,000 | AID 2156, 2009;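 active = fluorescence ratio B-score at most minus 3 library SDs, with starting brightness B-score within 2 library SDs, cut at about -5.5 in these data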
# KCNQ2 enhance: potentiators of rat KCNQ2 potassium channel; Potassium voltage-gated channel subfamily KQT member 2 (Rattus norvegicus), O88943; CHO-K1 KCNQ2, FluxOR thallium flux fluorescence; active compounds read high; B-score at 10 µM; hit rate 0.54% among 310,000;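 active = fluorescence ratio B-score at least 3 SD of library B-scores, with initial fluorescence B-score within 3 of them, cut at about 5.3 in these data; same plate scores as AID 2156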;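 note: B-score of peak minus minimum over baseline fluorescence ratio after K+ and Tl+ stimulus; positive B-score means potentiation of KCNQ2 with more thallium influx and brighter signal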
# Kir21 confirm: mouse Kir2.1 channel blockers, retest, confirmation, cell-based, FluxOR thallium flux, duplicate. shares compounds with KCNQ2 enhance. Kir2.1-expressing cells, FluxOR thallium flux fluorescence; active compounds read low. Tl flux remaining, % of negative control (active compounds read low), % at 10 µM. hit rate 41% among 2,300. AID 2032, 2009;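 active = Primary-screen hit whose thallium flux fell at least 3 control SD below untreated wells in both duplicates, with normal baseline fluorescence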;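 note: 0% = blank wells without stimulus and 100% = stimulated no-compound controls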
# HEK293 ctr: alters thallium flux in parental HEK293 cells, Kir2.1 counter-screen; shares compounds with KCNQ2 enhance; FluxOR thallium flux fluorescence; 0% = unstimulated blank wells; FluxOR signal as % of negative control (100 = no effect), % at 10 µM; hit rate 19% among 2,300;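 active = dye signal at least 3 control SD above or below untreated wells in both duplicates, raw fluorescence within 3, either direction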;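 note: percent is based on the flux ratio of peak minus minimum fluorescence over baseline F0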
# CHO-K1 Tl ctr: nonspecific thallium flux increase in parental CHO-K1, confirmation, counter-screen for KCNQ2 potentiator project, cell-based, FluxOR thallium flux, duplicate. shares compounds with KCNQ2 enhance. parental CHO-K1 cells, FluxOR thallium flux fluorescence; zero = vehicle mean+3SD, 100% = vehicle-minus-blank window. activity increase over 3SD of controls, % at 10 µM. AID 2282, 2010. hit rate 43% among 1,200;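 active = signal rise of at least 3 SD above the untreated control mean, in both duplicate wells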;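 note: counter screen of KCNQ2 potentiator hits so any rise reflects channel-independent effects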
# KCNQ1 sel pot: human KCNQ1 channel potentiation off-target, confirmation, selectivity assay for KCNQ2 potentiator project, cell-based, CHO, FluxOR thallium flux. shares compounds with KCNQ2 enhance. CHO KCNQ1 stable, FluxOR thallium flux fluorescence; beyond 3SD, as % of vehicle-control signal. activation over 3SD threshold, % at 10 µM. hit rate 28% among 1,200. AID 2283, 2010;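 active = fluorescence ratio rise of at least 3 SD of vehicle wells above their mean, in both replicate wells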;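 note: 0% = vehicle mean plus 3 SD and 100% = vehicle minus unstimulated blank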
# Target sequence (P51787 whole entry, looked up): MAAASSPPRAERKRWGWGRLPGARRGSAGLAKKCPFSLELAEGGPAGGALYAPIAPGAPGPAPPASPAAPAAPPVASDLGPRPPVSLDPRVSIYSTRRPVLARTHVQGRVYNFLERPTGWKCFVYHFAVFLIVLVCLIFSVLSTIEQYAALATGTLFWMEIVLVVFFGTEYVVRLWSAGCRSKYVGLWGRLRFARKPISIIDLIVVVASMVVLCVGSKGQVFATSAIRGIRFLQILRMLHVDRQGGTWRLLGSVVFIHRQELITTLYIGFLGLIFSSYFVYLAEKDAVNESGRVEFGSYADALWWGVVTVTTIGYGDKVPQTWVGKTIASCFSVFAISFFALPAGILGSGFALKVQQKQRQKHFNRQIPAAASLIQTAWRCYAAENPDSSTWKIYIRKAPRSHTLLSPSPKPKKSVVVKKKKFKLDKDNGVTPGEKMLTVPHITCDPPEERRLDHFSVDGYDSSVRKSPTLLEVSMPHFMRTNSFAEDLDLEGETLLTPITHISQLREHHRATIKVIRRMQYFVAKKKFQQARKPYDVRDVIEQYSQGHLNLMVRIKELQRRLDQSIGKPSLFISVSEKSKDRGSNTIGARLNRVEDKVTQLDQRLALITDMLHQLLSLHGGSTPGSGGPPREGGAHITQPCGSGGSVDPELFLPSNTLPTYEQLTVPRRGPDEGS
# KCNQ2 pot conf: rat KCNQ2 channel potentiators, confirmation, cell-based, CHO, FluxOR thallium flux, duplicate. shares compounds with KCNQ2 enhance. CHO-KCNQ2 cells, FluxOR thallium flux fluorescence. potentiation, less the hit threshold, % at 10 µM. hit rate 68% among 1,200. AID 2287, 2010;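 active = fluorescence ratio rising 3 SD or more over the vehicle control mean in both replicates, plus primary screen hit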;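 note: peak minus minimum thallium fluorescence divided by baseline after K/Tl stimulus; 0% = vehicle mean plus 3 SD and 100% = vehicle minus unstimulated blank difference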
# Kir2-1 sel: mouse Kir2.1 channel activation off-target, confirmation, selectivity assay for KCNQ2 potentiator project, cell-based, HEK293, FluxOR thallium flux. shares compounds with KCNQ2 enhance. activity over 3SD threshold, % at 10 µM. hit rate 2% among 1,200. HEK293 Kir2.1, FluxOR thallium flux fluorescence;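 active = fluorescence ratio rise of at least 3 SD above the vehicle-control mean, seen in both replicates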;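 note: 0% = vehicle mean plus 3 SD and 100% = vehicle minus no-stimulus blank window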
# KCNQ2 W236L MoA: potentiators of retigabine-insensitive KCNQ2 W236L, mechanism study for KCNQ2 potentiator project, cell-based, rat KCNQ2 W236L, CHO, automated patch clamp; shares compounds with KCNQ2 enhance; automated patch clamp current; current increase over 3SD of negative controls (%), active compounds read high, % at 25 µM; hit rate 10% among 940; AID 2558, 2010;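 active = current increase at least 3 SD of the untreated controls above them in both duplicate recordings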
# Active calls of the source: *; i = inactive; x = no result given; ! = a repeat was not active. Sampled rows, rich in hits. Any-hit rate of the full collection: about 1.6%.
SMILES,KCNQ2 inh,KCNQ2 enhance,Kir21 confirm,HEK293 ctr,others
Cc1ccc(NC(=O)N2CCCC2C(=O)Nc2ccc3c(c2)OCCO3)cc1 (stereo not given),i,0.05,x,x,
O=C(Nc1ccc(Cl)cc1)Nc1ccc(N2CCOCC2)cc1,i,x,x,x,
COCCN1C(=S)N[C@@H](c2cccc(F)c2)C(C(=O)OC)=C1C,i,x,41%*,i,
CC(C)(c1ccccc1)c1ccc(OCCCNCCO)cc1,i,1,28%*,i,
Cc1ccc(S(=O)(=O)NCC(=O)OCC(=O)N2CCN(C(=O)c3ccco3)CC2)cc1C,i,x,x,x,
Cc1ccccc1CN1CCN(CC2CC2)CC1CCO (stereo not given),i,x,x,x,
CCOC(=O)C1=C(CNCc2ccccc2Cl)NC(=O)NC1c1ccc2c(c1)OCO2 (stereo not given),i,x,x,x,
NC(=O)c1cccc(N=Cc2cc(Cl)cc(Cl)c2O)c1,i,13*,i,i,CHO-K1 Tl ctr=4.4*;KCNQ1 sel pot=31*;KCNQ2 pot conf=22*;Kir2-1 sel=-13;KCNQ2 W236L MoA=i
Cc1ccc(Nc2cc(C)nc3ccc(C)cc23)cc1,i,0.17,48%*,i,
CC1CCC(n2c(=S)[nH]c3ccccc3c2=O)CC1 (stereo not given),i,11*,i,i,CHO-K1 Tl ctr=-1;KCNQ1 sel pot=83*;KCNQ2 pot conf=27*;Kir2-1 sel=-27;KCNQ2 W236L MoA=i
O=[N+]([O-])c1cc(Cl)ccc1N1CCCC1,i,0.43,x,x,
CC(C)c1ccc(NC(=O)N2CCN(S(=O)(=O)c3ccccc3)CC2)cc1,i,7.3*,x,x,CHO-K1 Tl ctr=-15;KCNQ1 sel pot=-20;KCNQ2 pot conf=-6;Kir2-1 sel=-51;KCNQ2 W236L MoA=i
CN(C)c1ccc(S(=O)(=O)N2CCCCC2)cc1NC(=O)C1=NN(c2ccccc2)C(=O)CC1,i,x,x,x,
Cc1ccc(NC(=O)CN2C(=O)NC3(CCCc4ccccc43)C2=O)cc1S(=O)(=O)N1CCOCC1 (stereo not given),i,x,x,x,
O=C1NC(=S)N/C1=C\c1ccc(Oc2ccc(C(F)(F)F)cc2[N+](=O)[O-])c(Cl)c1,i,0.77,x,x,
CC(=O)Nc1ccc(S(=O)(=O)Nc2ccccc2N2CCOCC2)cc1Cl,i,x,x,x,
O=[N+]([O-])c1cccc(/C=N/N2CCN(Cc3ccccc3)CC2)c1,i,x,x,x,
Cc1ccc(C2C(/C=C3/SC(=S)NC3=O)=C(c3cccs3)Oc3ccccc32)cc1 (stereo not given),i,5.8*,i,i,CHO-K1 Tl ctr=-14;KCNQ1 sel pot=-9;KCNQ2 pot conf=-9;Kir2-1 sel=-36
O=C(O)c1ccccc1/C=N/Nc1nc(N2CCCCC2)nc(N2CCCCC2)n1,i,x,x,x,
CCn1cc(C(=O)N[C@@H](CCSC)C(=O)NCCCN2CCOCC2)c(=O)c2cc3c(cc21)OCO3,i,0.05,x,x,
CCCC(C1=C(O)CC(C)(C)CC1=O)C1C(=O)CC(C)(C)CC1=O (stereo not given),i,x,x,x,
CC(=O)C1=C(C)NC(SCC(=O)c2ccc(Cl)cc2)=C(C#N)C1c1ccco1 (stereo not given),i,12*,i,i,CHO-K1 Tl ctr=-21;KCNQ1 sel pot=17*;KCNQ2 pot conf=-24;Kir2-1 sel=-37
O=c1oc2cc(O)ccc2c2c1CCCC2,i,0.87,i,i,
NC(=NCCCCCCN=C(N)/N=C(\N)Nc1ccc(Cl)cc1)/N=C(\N)Nc1ccc(Cl)cc1,i,7*!,i,i,CHO-K1 Tl ctr=3.9*;KCNQ1 sel pot=-14;KCNQ2 pot conf=44*;Kir2-1 sel=-70
O=C1CSC(c2ccc(Cl)cc2)N1C1CCCCC1 (stereo not given),i,x,64%*,i,
SMILES,KCNQ2 inh,KCNQ2 enhance,Kir21 confirm,HEK293 ctr,others
CC(C)(C)c1cc(Cl)ccc1OCCOCCN1CCCC1,i,x,39%*,i,
COc1ccc(C(=O)OCC(=O)NCc2ccccc2)c(OC)c1OC,i,0.07,x,x,
Cc1cc(C)n(CC(=O)Nc2ccc3c(c2)OCO3)c(=O)c1C#N,i,0.11,x,x,
O=C1Nc2ccc(Br)cc2C1(O)c1ccc(F)cc1 (stereo not given),i,0.87,x,x,
Cc1cccc(NC(=O)NCc2ccc3c(c2)OCO3)c1,i,11*,i,i,CHO-K1 Tl ctr=4.1*;KCNQ1 sel pot=-12;KCNQ2 pot conf=20*;Kir2-1 sel=-41;KCNQ2 W236L MoA=i
Cc1ccc(F)c(CNC(=O)C2CCC(=O)N(CCCN3CCCC3=O)C2)c1F (stereo not given),i,x,x,x,
CN(C)CCCN1c2ccccc2CCc2ccc(Cl)cc21,i,x,41%*,i,
CC1=NN(C(N)=S)C(=O)C1N=Nc1ccc(Cl)cc1Cl (stereo not given),i,13*,i,i,CHO-K1 Tl ctr=-8;KCNQ1 sel pot=-16;KCNQ2 pot conf=-4;Kir2-1 sel=-30;KCNQ2 W236L MoA=i
OC(CNCc1ccc(F)cc1)(c1ccccc1)c1ccc(F)cc1 (stereo not given),i,x,i,i,
CCOc1cc(S(=O)(=O)n2cc(-c3ccc(F)cc3)c(N)n2)cc(OCC)c1OCC,i,x,x,x,
COc1ccc(C(C)NC(=S)NCc2ccc(F)cc2)cc1 (stereo not given),i,1.2,x,x,
COc1ccccc1-c1ccc(SCc2ccc([N+](=O)[O-])cc2)nn1,i,x,x,x,
Cc1cc(S(=O)(=O)Nc2cc(C)c(O)c(C)c2)c(C)s1,i,x,72%*,i,
Cc1cccc(CSCc2ccc(C(=O)NCC3CCCO3)o2)c1 (stereo not given),i,x,x,x,
Cc1ccc(CS(=O)(=O)c2ncc(Cl)c(C(=O)Nc3nnc(C(C)C)s3)n2)cc1,i,16*,i,182%*,CHO-K1 Tl ctr=0;KCNQ1 sel pot=-13;KCNQ2 pot conf=102*;Kir2-1 sel=-46;KCNQ2 W236L MoA=77%*
Cc1ccc2nc(CCCc3nc4ccc(C)cc4[nH]3)[nH]c2c1,i,x,70%*,i,
C=CCN(CC(=O)O)S(=O)(=O)c1ccccc1C(F)(F)F,i,x,x,x,
CC(C)(C)C(=O)NC(=S)NNC(=O)c1sc2ccccc2c1Cl,i,12,x,x,
N#Cc1cccc(Nc2c3c(nc4ccccc24)CCC3)c1,i,x,x,x,
O=C(NCc1cc(F)ccc1F)C1CCC(=O)N(C2CCCCCC2)C1 (stereo not given),i,0.37,x,x,
OC(CNCc1ccc(F)cc1)(c1ccc(F)cc1)c1ccc(F)cc1,i,x,x,x,
